Screening results (PubChem BioAssay)
Pf growth 48h = Primary qHTS for delayed death inhibitors of the malarial parasite plastid, 48 hour incubation. AID 504832, 2011. 310,000 tested, 5.9% active. P. falciparum luciferase growth in erythrocytes, 48 h. Potency, µM (doses to about 28.7 µM), for the others: at the top dose activity change, negative = inhibition, usual class: inhibitors; also: potency is read from the fitted curve at half-maximal effect; % is scaled to controls: 0 for no effect and ±100 for the full control effect
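Read-out is firefly luciferase luminescence from an integrated reporter in P. falciparum, so falling signal marks reduced parasite growth. Infected erythrocytes were at 2% hematocrit and 0.1% parasitemia (final) in Albumax-supplemented RPMI 1640.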
FBPA Giardia inh = qHTS Assay for Inhibitors of Fructose-1,6-bisphosphate Aldolase from Giardia Lamblia. A8B2U2. purified Giardia FBPA. Potency, µM (top dose mostly 59.6 µM), for the others: at the top dose activity, negative = inhibition, usual class: inhibitors. 290,000 tested, 0.71% active. AID 2451, 2010; also: potency is read from the fitted curve at half-maximal effect; % is scaled to controls: 0 for no effect and ±100 for the full control effect; nearly all actives have a fitted effect of over 55% in size
Target sequence (A8B2U2 whole entry, looked up): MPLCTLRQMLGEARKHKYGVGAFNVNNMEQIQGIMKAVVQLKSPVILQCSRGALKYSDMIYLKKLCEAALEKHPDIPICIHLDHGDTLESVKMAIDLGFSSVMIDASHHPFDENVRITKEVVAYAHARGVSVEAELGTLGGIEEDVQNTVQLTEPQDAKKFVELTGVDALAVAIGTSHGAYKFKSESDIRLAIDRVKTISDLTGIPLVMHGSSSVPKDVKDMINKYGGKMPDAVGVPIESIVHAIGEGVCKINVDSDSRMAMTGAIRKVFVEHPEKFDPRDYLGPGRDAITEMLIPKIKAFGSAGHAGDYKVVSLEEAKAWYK
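Giardia FBPA (40 nM reagent) was preincubated 10 min at RT with compound (up to 57.5 uM final), then substrate plus GAPDH/TPI/NAD/arsenate coupling system with diaphorase/resazurin was added; resorufin fluorescence (525/598 nm) was read after 20 min.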
Shiga toxin inh = A qHTS for Small Molecule Inhibitors of Shiga Toxin; Vero cells, Shiga toxin protein synthesis inhibition reporter; inhibition, % at 38.7 µM; 290,000 tested, 9.2% active; AID 2315, 2010; in the data active = inhibition mostly above about 28%, no sharp cut-off; inactive = mostly below about 43%; also: 0% is about no effect
NS1 inh = qHTS Assay for Inhibitors of Influenza NS1 Protein Function. Potency, µM (series often up to 46.1 µM), without a hit: top-dose activity, positive = more growth. 270,000 tested, 0.4% active; calls by dose curve; also: potency is read from the fitted curve at half-maximal effect; actives are rising curves; nearly all actives have a fitted effect of over 50% in size
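S. cerevisiae expressing influenza A NS1, grown in glucose, washed, then diluted 1:100 into pH 6.0 -URA galactose medium with 23 nl compound. Growth recovery read as OD600; NS1-free strain serves as control.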
CHX counter = Cycloheximide Counterscreen for Small Molecule Inhibitors of Shiga Toxin | max response, % | 300,000 tested, 12% active | cell reporter, cycloheximide protein synthesis inhibition counterscreen; in the data active = max response mostly above about 13%, no sharp cut-off; inactive = mostly below about 14%; also: read at 38.3 µM for the half of the compounds with a filed dose; 0% is about no effect
Pf growth 96h = Primary qHTS for delayed death inhibitors of the malarial parasite plastid, 96 hour incubation; Potency, µM (doses to about 28.7 µM), for the others: at the top dose activity change, negative = inhibition, most hits filed as inhibitors; P. falciparum luciferase reporter growth, 96 h; 320,000 tested, 6.9% active; AID 504834, 2011; also: potency is read from the fitted curve at half-maximal effect; % is scaled to controls: 0 for no effect and ±100 for the full control effect
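Erythrocytes infected with luciferase-expressing P. falciparum were dispensed at 2% hematocrit and 0.05% parasitemia (final), then incubated with compounds 96 hours at 37 C in 5% CO2. Luminescence after detection reagent addition reported growth.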
* hit, by the source's call; [ ] = remark or other dose. The list is not random: actives were taken first. Their share in the collection is about 21%. Unless noted, calls follow the shape of the dose curve; as a rule, active = well fitted curve in the direction sought with a large enough effect; inconclusive = small, poorly fitted or top-dose-only effect, or another doubt; inactive = no such curve, though single readings can be large; an effect the other way counts as inactive or inconclusive.

Results for O=C(Nc1ccc2c(c1)OCO2)N1CCN(c2ccc(F)cc2)CC1 ?
Pf growth 48h: 9%; FBPA Giardia inh: 1%; Shiga toxin inh: 46; NS1 inh: -4%; CHX counter: 19*; Pf growth 96h: -4%

How did CC(C)CN(C(=O)c1ccco1)C1CCS(=O)(=O)C1 (stereo unspecified) do in these assays?
Pf growth 48h: 2%; Pf growth 96h: -10%

What do the screens show for `CNC1C(O)C(OC2C(NC(=O)C(O)CN)CC(N)C(OC3OC(CN)C(O)C(O)C3O)C2O)OCC1(C)O` (stereo unspecified)?
Pf growth 48h: 0%; Pf growth 96h: -4%

Results for COc1cc(C2SCC(=O)N2c2nnc(C34CC5CC(CC(C5)C3)C4)s2)cc(OC)c1OC (stereo unspecified) ?
Pf growth 48h: 15µM*; FBPA Giardia inh: -4%; Shiga toxin inh: -11; NS1 inh: 0%; CHX counter: -1; Pf growth 96h: 0%

What do the screens show for `CC(C)(C)OC(=O)CNC(=O)c1[nH]cnc1C(=O)Nc1ccc(CNC(=O)OC(C)(C)C)cc1`?
Pf growth 48h: 13µM*; FBPA Giardia inh: -24%; Shiga toxin inh: 10; NS1 inh: -31%; CHX counter: 5; Pf growth 96h: 13µM*

What do the screens show for `O=C(CSc1nnc(CNC(=O)c2ccccc2F)o1)NC1CCCC1`?
Pf growth 48h: 3%; Shiga toxin inh: 18; NS1 inh: 4%; CHX counter: 2; Pf growth 96h: inconclusive

How did COC(=O)N1C(C)=Cc2ccccc2C1CC(C)=O (stereo unspecified) do in these assays?
FBPA Giardia inh: -5%

Results for CCCCCn1c(=S)[nH]c2ncccc2c1=O ?
Pf growth 48h: 2%; FBPA Giardia inh: 3%; Shiga toxin inh: -8; NS1 inh: -4%; CHX counter: 2; Pf growth 96h: 9.3µM*

What do the screens show for `COC(=O)C(C)NC(=S)N1CCN(c2c(F)cc3c(=O)c(C(=O)O)cn(C4CC4)c3c2OC)CC1C` (stereo unspecified)?
Pf growth 48h: inconclusive; FBPA Giardia inh: -29%; Shiga toxin inh: -16; NS1 inh: 7%; CHX counter: 1; Pf growth 96h: -14%

Results for CC(C)c1ccc(C(=O)N(c2ccccn2)C(C)c2ccco2)cc1 (stereo unspecified) ?
Pf growth 48h: inconclusive; FBPA Giardia inh: 1%; Shiga toxin inh: 90*; NS1 inh: -50%; CHX counter: 30*; Pf growth 96h: inconclusive

How did CC[C@H](C)[C@H](NC(=O)[C@H](Cc1ccc(O)cc1)NC(=O)[C@@H]1CCCN1C(=O)[C@H](CCCCN)NC(=O)[C@@H](N)CCCCN)C(=O)N[C@@H](CC(C)C)C(=O)O do in these assays?
FBPA Giardia inh: 3%; Shiga toxin inh: 24; CHX counter: -4

How did OC(COCc1ccco1)CN1CCN(C(c2ccccc2)c2ccccc2)CC1 (stereo unspecified) do in these assays?
Pf growth 48h: 10µM*; FBPA Giardia inh: -13%; Shiga toxin inh: -3; NS1 inh: -10%; CHX counter: -4; Pf growth 96h: 6.6µM*

What do the screens show for `Cc1cccc(NC(=O)c2cccc(S(=O)(=O)N3CCc4ccccc4C3)c2)n1`?
Pf growth 48h: inconclusive; Pf growth 96h: -5%

How did CCOc1cccc2cc(C(=O)N3CC(C)OC(C)C3)c(=O)oc12 (stereo unspecified) do in these assays?
Pf growth 48h: 5%; FBPA Giardia inh: 7%; Shiga toxin inh: -10; NS1 inh: -34%; CHX counter: -2; Pf growth 96h: 6.6µM*

Results for O=C(CSc1ncn[nH]1)c1ccc2c(c1)OCCO2 ?
Pf growth 48h: 42%; FBPA Giardia inh: inconclusive; Shiga toxin inh: active; NS1 inh: 1%; CHX counter: 18*; Pf growth 96h: 0%

How did COc1ccccc1OCc1ccc(C(=O)c2ccccc2)cc1 do in these assays?
Pf growth 48h: 11%; FBPA Giardia inh: 3%; NS1 inh: -13%; CHX counter: 23*; Pf growth 96h: 45%

What do the screens show for `COc1ccc(F)cc1C(=O)C1CCCN(C(=O)CSc2ccccn2)C1` (stereo unspecified)?
Pf growth 48h: inconclusive; FBPA Giardia inh: -1%; Shiga toxin inh: -4; NS1 inh: -8%; CHX counter: 0; Pf growth 96h: -27%

What do the screens show for `O=C(N/N=C\c1ccc(-c2ccccc2[N+](=O)[O-])o1)C1COc2ccccc2O1` (stereo unspecified)?
Pf growth 48h: -17%; FBPA Giardia inh: inconclusive; Shiga toxin inh: -14; NS1 inh: 9%; CHX counter: -7; Pf growth 96h: inconclusive

What do the screens show for `CC(=O)NCCc1c[nH]c2ccc(OCC(O)CNC(C)(C)C)cc12` (stereo unspecified)?
Pf growth 48h: 40%; FBPA Giardia inh: -2%; Shiga toxin inh: 26; NS1 inh: -3%; CHX counter: 1; Pf growth 96h: 107%

How did Cc1cccc(N2C(=O)NC(=O)/C(=C\c3cnc(-c4ccccc4)nc3)C2=O)c1 do in these assays?
Pf growth 48h: 2%; FBPA Giardia inh: -7%; Shiga toxin inh: 43; NS1 inh: 15%; CHX counter: 14*; Pf growth 96h: inconclusive

How did COc1cnc(-c2ccccn2)nc1Oc1ccccc1 do in these assays?
Pf growth 48h: 12µM*; FBPA Giardia inh: -24%; Shiga toxin inh: -4; CHX counter: 1; Pf growth 96h: inconclusive

Results for COc1cc(C(=O)NC2CC(C)(C)CC(C)(C)C2)ccc1OC1CCN(C(C)=O)CC1 ?
Pf growth 48h: inconclusive; FBPA Giardia inh: 7%; Shiga toxin inh: -4; NS1 inh: 13%; CHX counter: -4; Pf growth 96h: 9.3µM*

How did COc1ccc(CCNC(=O)c2cc(-c3cc(Cl)ccc3O)n[nH]2)cc1OC do in these assays?
Pf growth 48h: inconclusive; FBPA Giardia inh: -7%; Shiga toxin inh: -4; NS1 inh: 10%; CHX counter: -1; Pf growth 96h: -22%

Results for COc1ccc2cc(C(c3nnnn3Cc3ccccc3)N3CCCCCC3)c(=O)[nH]c2c1 (stereo unspecified) ?
Pf growth 48h: inconclusive; FBPA Giardia inh: -6%; Shiga toxin inh: 26; NS1 inh: -2%; CHX counter: -2; Pf growth 96h: inconclusive

What do the screens show for `C[C@H](CCC(=O)O)[C@H]1CC[C@@H]2[C@H]3[C@@H](CC[C@@]21C)[C@]1(C)CC[C@H](O)C[C@@H]1C[C@@H]3O`?
FBPA Giardia inh: 19%[21.7 µM]

How did CC1=CC2C(CC1=O)C(C)=CCC2C(C)C (stereo unspecified) do in these assays?
FBPA Giardia inh: -4%

What do the screens show for `O=C(c1cc(-c2ccccc2)on1)N1CCCc2ccccc21`?
Pf growth 48h: inconclusive; FBPA Giardia inh: -2%; Shiga toxin inh: 61*; NS1 inh: -8%; CHX counter: 50*; Pf growth 96h: 0%
